Results filed as inconclusive are left out. Active and inactive are the calls of the source. The calls were made as follows: active = hit-call score of the fitted dose curve at least 0.9, where 1 is the maximum; inconclusive = response in the unintended direction; inactive = score below 0.9.
The compounds below were run against sheep Cyclooxygenase-2 (Cox2), PTGS2 (gene 443460) (UniProt P79208) (assay: NVS_ENZ_oCOX2: NovaScreen (NVS) Enzymatic Assay for sheep Cyclooxygenase-2 (Cox2) (AID 2283231)).
sheep Cyclooxygenase-2 (Cox2), PTGS2 (gene 443460), sequence (P79208 whole entry, looked up): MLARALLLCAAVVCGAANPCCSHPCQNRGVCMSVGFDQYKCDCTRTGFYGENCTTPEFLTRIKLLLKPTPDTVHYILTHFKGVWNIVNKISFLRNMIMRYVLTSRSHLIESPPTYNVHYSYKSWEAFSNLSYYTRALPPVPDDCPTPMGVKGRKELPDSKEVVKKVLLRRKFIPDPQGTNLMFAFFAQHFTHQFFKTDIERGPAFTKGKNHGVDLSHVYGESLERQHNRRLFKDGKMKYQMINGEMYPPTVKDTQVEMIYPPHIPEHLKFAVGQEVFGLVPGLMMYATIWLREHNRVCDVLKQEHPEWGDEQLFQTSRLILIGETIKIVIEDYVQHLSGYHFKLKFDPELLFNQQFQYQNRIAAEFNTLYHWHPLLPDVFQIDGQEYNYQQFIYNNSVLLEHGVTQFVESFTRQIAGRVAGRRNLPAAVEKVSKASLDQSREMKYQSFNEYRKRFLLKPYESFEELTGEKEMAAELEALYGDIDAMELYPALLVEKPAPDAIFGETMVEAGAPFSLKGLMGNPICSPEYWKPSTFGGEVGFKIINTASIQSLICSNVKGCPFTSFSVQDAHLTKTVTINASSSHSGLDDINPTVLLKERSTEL
Summary of the method: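 Enzyme extracted from ovine placenta tested cell-free; activity read colorimetrically by absorbance 0.66 hour after dosing. Primary screen in duplicate at 25 uM; hits rerun as concentration series to 50 uM, loss of signal versus DMSO baseline.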
For `Cc1ncc([C@@H](CCCCCCc2ccc3c(n2)NCCC3)CC(=O)O)cn1`, the AC50 was 29 µM (active). `CC[C@H](C)C(=O)O[C@H]1C[C@H](O)C=C2C=C[C@H](C)[C@H](CC[C@@H](O)C[C@@H](O)CC(=O)O)[C@H]21` was tested, and the AC50 was 4.48 µM (active). In the case of `COc1cc(C(C)C)c2c(c1)S(=O)(=O)N(COc1cc(=O)n3cccc(OCCN4CCCCC4)c3n1)C2=O`, the outcome is reported as “inactive”. `CCn1nc(C)c2c1C(=O)NCC(c1ccc(O)cc1)=N2` was tested, and the outcome was “inactive”. In the case of `OCc1ccccc1`, the AC50 is reported as 12.3 µM (active). With `OC[C@H]1O[C@@H]2O[C@H]3[C@H](O)[C@@H](O)[C@@H](O[C@H]4[C@H](O)[C@@H](O)[C@@H](O[C@H]5[C@H](O)[C@@H](O)[C@@H](O[C@H]6[C@H](O)[C@@H](O)[C@@H](O[C@H]7[C@H](O)[C@@H](O)[C@@H](O[C@H]1[C@H](O)[C@H]2O)O[C@@H]7CO)O[C@@H]6CO)O[C@@H]5CO)O[C@@H]4CO)O[C@@H]3CO` the AC50 was 3.51 µM (active).

What follows are compounds tested against rat Constitutive Nitric Oxide Synthase (CNOS), Nos1 (gene 24598) (UniProt P29476) (assay: NVS_ENZ_rCNOS: NovaScreen (NVS) Enzymatic Assay for rat Constitutive Nitric Oxide Synthase (CNOS) (AID 2283236)).
rat Constitutive Nitric Oxide Synthase (CNOS), Nos1 (gene 24598), sequence (P29476 whole entry, looked up): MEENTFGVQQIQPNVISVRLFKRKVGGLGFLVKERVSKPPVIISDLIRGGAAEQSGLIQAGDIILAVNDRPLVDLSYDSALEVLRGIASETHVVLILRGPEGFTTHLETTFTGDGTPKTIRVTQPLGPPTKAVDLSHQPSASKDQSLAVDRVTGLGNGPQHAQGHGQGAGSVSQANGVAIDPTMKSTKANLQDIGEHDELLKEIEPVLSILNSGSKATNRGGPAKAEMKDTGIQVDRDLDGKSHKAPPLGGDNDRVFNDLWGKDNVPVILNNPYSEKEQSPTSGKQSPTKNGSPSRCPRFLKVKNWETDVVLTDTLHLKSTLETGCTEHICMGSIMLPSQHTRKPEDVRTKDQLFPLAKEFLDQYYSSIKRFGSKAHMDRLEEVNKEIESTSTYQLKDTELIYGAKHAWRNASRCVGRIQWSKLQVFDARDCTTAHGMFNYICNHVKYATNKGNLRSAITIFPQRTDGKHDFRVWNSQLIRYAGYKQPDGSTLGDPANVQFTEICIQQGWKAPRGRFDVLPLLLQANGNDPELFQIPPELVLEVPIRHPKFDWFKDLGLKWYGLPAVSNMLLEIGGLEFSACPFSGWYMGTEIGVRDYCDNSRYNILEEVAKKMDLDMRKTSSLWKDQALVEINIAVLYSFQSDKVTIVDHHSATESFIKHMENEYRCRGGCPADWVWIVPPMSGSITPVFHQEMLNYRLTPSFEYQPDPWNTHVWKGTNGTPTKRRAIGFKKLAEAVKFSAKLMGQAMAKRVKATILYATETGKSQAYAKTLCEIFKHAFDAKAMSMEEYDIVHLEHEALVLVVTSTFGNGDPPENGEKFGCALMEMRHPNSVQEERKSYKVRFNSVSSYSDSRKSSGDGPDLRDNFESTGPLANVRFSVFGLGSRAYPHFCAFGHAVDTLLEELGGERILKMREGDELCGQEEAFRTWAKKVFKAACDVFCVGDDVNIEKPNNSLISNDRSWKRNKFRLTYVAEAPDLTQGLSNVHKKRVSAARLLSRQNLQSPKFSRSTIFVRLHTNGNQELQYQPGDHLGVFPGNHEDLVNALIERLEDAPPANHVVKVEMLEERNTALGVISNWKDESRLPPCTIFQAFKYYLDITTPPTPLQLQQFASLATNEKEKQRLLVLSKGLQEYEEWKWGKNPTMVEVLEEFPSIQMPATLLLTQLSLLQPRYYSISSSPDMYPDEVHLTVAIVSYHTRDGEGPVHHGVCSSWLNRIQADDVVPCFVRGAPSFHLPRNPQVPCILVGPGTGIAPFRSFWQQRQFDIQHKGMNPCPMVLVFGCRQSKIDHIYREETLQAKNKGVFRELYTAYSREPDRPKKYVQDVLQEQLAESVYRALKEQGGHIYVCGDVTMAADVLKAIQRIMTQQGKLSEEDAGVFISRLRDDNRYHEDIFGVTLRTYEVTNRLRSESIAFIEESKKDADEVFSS
Summary of the method: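 Single 25 uM duplicate screen, then concentration series to 50 uM for chemicals meeting threshold. Rat brain membrane-derived CNOS activity detected radiometrically by filtration and scintillation counting, 1 h after compound addition; DMSO as baseline.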
`O=C(O)c1cccc(C[C@@H]2COc3ccc(OCc4nc5cc(F)ccc5s4)cc3[C@@H]2O)c1` was tested, and the outcome was “inactive”. `O=C1CN(N=Cc2ccc([N+](=O)[O-])o2)C(=O)N1` was tested, and the outcome was “inactive”. `CCCCCCCCN(C)C` was tested, and the outcome was “inactive”. For `CCCCC(CC)C(=O)OCCOCCOCCOC(=O)C(CC)CCCC` (configuration not stated), the AC50 was 5.94 µM (active). `CCCCCCCCCCCCCCO` was tested, and the AC50 was 11.7 µM (active). For `O=S(=O)(O)c1ccc(N=Nc2c(O)ccc3cc(S(=O)(=O)O)ccc23)cc1`, the AC50 was 25 µM (active).

These compounds were tested against sheep Cyclooxygenase-1 (Cox1), PTGS1 (gene 443551) (UniProt P05979) (assay: NVS_ENZ_oCOX1: NovaScreen (NVS) Enzymatic Assay for sheep Cyclooxygenase-1 (Cox1) (AID 2283239);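 also: actives reduce cyclooxygenase activity so potencies are for inhibitors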).
sheep Cyclooxygenase-1 (Cox1), PTGS1 (gene 443551), sequence (P05979 whole entry, looked up): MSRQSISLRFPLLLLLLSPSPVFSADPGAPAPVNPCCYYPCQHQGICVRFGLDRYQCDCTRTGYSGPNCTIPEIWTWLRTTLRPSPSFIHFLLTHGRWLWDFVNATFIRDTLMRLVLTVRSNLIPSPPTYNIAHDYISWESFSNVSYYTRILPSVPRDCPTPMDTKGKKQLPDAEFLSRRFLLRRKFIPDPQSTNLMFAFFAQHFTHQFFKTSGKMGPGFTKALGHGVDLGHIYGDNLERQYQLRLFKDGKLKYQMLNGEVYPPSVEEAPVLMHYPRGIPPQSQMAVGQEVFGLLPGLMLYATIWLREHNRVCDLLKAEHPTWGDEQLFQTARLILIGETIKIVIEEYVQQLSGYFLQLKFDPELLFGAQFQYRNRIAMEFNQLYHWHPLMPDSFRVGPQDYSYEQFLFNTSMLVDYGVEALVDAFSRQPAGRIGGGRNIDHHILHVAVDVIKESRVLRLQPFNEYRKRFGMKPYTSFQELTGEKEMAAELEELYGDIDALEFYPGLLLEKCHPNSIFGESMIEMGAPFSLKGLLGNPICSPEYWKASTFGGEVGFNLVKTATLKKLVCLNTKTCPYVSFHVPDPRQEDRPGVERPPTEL
Summary of the method: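 Ovine seminal vesicle extract; absorbance (colorimetric) enzyme read-out at 0.66 h post-dose. Primary: single conc 25 uM, duplicate. Follow-up: concentration series on actives. Activity = signal loss vs DMSO baseline.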
`C=CCc1cc(S(=O)(=O)c2ccc(O)c(CC=C)c2)ccc1O` was tested, and the AC50 was 1.07 µM (active). For `CC[C@H](C)C(=O)O[C@H]1C[C@H](O)C=C2C=C[C@H](C)[C@H](CC[C@@H](O)C[C@@H](O)CC(=O)O)[C@H]21`, the outcome was “inactive”. For `OCc1c[nH]c2ccccc12`, the AC50 was 25 µM (active). In the case of `Cc1nc(-c2ccccn2)ncc1C(=O)Nn1cc(C)c2cc(F)ccc21`, the outcome is reported as “inactive”. In the case of `O=C1CN(N=Cc2ccc([N+](=O)[O-])o2)C(=O)N1`, the outcome is reported as “inactive”. In the case of `O=C(N[C@H](CO)[C@H](O)c1ccc([N+](=O)[O-])cc1)C(Cl)Cl`, the outcome is reported as “inactive”. For `O=C(O)c1cccc(C(=O)O)c1`, the outcome was “inactive”.

The compounds below were run against Adenosine receptor A1 (Bos taurus) (UniProt P28190) (assay: NVS_GPCR_bAdoR_NonSelective: NovaScreen (NVS) G Protein-Coupled Receptor Assay for bovine Adenosine Receptor (AdoR), Non-selective Binding (AID 2283244)).
Adenosine receptor A1 (Bos taurus), sequence (P28190 whole entry, looked up): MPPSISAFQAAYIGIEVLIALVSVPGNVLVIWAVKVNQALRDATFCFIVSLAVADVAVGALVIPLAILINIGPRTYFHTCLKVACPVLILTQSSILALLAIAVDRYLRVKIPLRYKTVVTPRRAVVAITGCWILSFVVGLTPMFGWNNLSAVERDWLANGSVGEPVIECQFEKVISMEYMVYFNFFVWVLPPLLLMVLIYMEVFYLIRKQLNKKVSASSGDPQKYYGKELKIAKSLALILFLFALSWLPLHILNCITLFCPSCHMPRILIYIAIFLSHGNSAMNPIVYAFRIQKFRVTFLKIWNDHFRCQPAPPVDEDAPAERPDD
Summary of the method: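 Cell-free binding with membranes from bovine striatum: radioligand displaced by test chemical, read after 1 h by filtration and scintillation. Single-point 25 uM duplicate primary, 50 uM top concentration in follow-up curves, DMSO baseline.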
With `C=CCc1cc(S(=O)(=O)c2ccc(O)c(CC=C)c2)ccc1O` the AC50 was 16.7 µM (active). In the case of `CCN(CC)C(=S)SSC(=S)N(CC)CC`, the outcome is reported as “inactive”. In the case of `CCCOc1ccc(S(=O)(=O)N2CCN(CC)CC2)cc1-c1nc2c(CC)n(Cc3ccccn3)nc2c(=O)[nH]1`, the outcome is reported as “inactive”.

— PubChem BioAssay (EPA / NIEHS)
